# What was measured:
# Experiment in all cases: PBM binding z-score (relative to random genomic background probes); higher = stronger binding; sequences stand for … in GC…GCGATTGACAGCGTAGAATGAAGG
# [1] = tested on: RARb homodimer (NR concentration 270 nM)
# Method in brief: (§1)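 The probes on custom Agilent 4×180K protein-binding microarrays were double-stranded, with 34-nt variable regions bearing direct-repeat seeds, single-nucleotide variants, half-site ablations and random human genomic background sequences. Incubation lasted 1 h with ligand-free nuclear receptor dimers in PBS pH 7.4, 2% milk, 0.02% Triton X-100, 1 mM DTT, 0.2 mg/mL BSA and 0.4 mg/ml salmon testes DNA. Antibodies against each partner (one per run) detected bound dimers, and fluorescence scans were regression-normalized. Binding z-scores take the random background probes as reference.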
# [2] = tested on: RARg:RXRa (NR concentration 270 nM, RXRa partner concentration 90 nM)
# Method in brief: as §1
# [3] = tested on: RARg homodimer (NR concentration 270 nM)
# Method in brief: as §1
# [4] = tested on: RXRa DBDmut IVT, anti-RXR (DBD mutation: RXRa K156A/R161A, NR concentration 90 nM)
# Method in brief: as §1
# [5] = tested on: RXRa homodimer (NR concentration 180 nM)
# Method in brief: as §1
# [6] = tested on: THRa homodimer (NR concentration 90 nM)
# Method in brief: as §1
# [7] = tested on: VDR homodimer (NR concentration 270 nM)
# Method in brief: as §1
# [8] = tested on: THRa:RXRa (NR concentration 90 nM, RXRa partner concentration 90 nM)
# Method in brief: as §1
# [9] = tested on: VDR:RXRa (NR concentration 270 nM, RXRa partner concentration 90 nM)
# Method in brief: as §1
Sequence,PBM binding z-score [1],PBM binding z-score [2],PBM binding z-score [3],PBM binding z-score [4],PBM binding z-score [5],PBM binding z-score [6],PBM binding z-score [7],PBM binding z-score [8],PBM binding z-score [9]
CGTCCAAGGTCAGTGAGGTCAGTGAATGCCGAGT,5.33,5.76,6.56,3.28,4.61,4.36,5.33,,
TAGCCTAGGTCATTCAGGCGCCAGTATAGAAAGC,2.25,3.97,4.09,1.78,,0.451,1.3,2.7,2.53
TCTAGTAGGTCACGGAGGTCACACACGACGGGTA,4.79,7.29,7.88,2.43,7.26,3.15,4.8,,
CTCGAAAGGTCAGTTGAGGTGAGTATACGGATAA,4.91,6.7,7.89,2.56,5.93,1.63,1.63,,
CAACCTAGGTCACGAAAGGTCAAAGTCGAATGAC,6.02,7.91,8.53,2.31,8.43,2.77,3.44,,
CGTCCAAGGTCAATGCTAGGTCACTGAAAGCATT,5.18,7.94,6.93,3.59,5.56,3.87,3.43,,
CTCGAAAGGTGGTGCTCAGGTGAGTATACCAAAC,0.207,0.0538,-0.152,-0.443,,0.504,-0.0516,1.78,-0.508
GCTGCTAGGTCAACTGATGGTCAGCTAAAGCTCG,3.57,5.2,5.18,1.44,,0.814,0.0317,2.99,1.47
GCATATAGGTAATTCAAGGTGAAAGTCCGATTGT,0.847,0.546,0.26,0.583,0.756,1.67,0.292,,
ACTAGTAGGTCAGCTGAGGTCACACACAATTCGG,5.47,6.45,7.1,2.43,6.29,5.63,5.23,,
CCGAGTAGGTTACGTGGGGGCATTCAGTGCGAAT,2.1,2.87,2.05,1.44,2.12,1.09,2.85,,
ACTAGTGGGTCAGCTGAGGTCACACACAATTCGG,5.07,5.77,6.44,1.74,5.48,4.71,4.55,,
CAAACTAGGTCAAAGGTCAAAGTAGAGCCAACCA,5.2,8.91,7.32,2.8,10.3,1.79,2.99,,6.71
CCTACTGGGCCACGAAAGGTCCTTGATTCAGTGA,0.647,0.00978,0.301,-0.311,,-0.289,-0.692,0.686,-0.615
CCTACTGGGCCATCAGGTGATTGATATCAACGTT,-0.117,0.0131,0.41,-0.814,-0.272,0.389,-0.474,,
CCGAGTAGGTTACGAGGAGGCATTCAGTGCGAAT,-0.00242,0.333,0.522,0.082,0.427,-0.82,-0.434,,
CGAACTAGGTAAAGGACAGTGAATCTCCGCACGC,0.899,0.243,0.583,0.0169,0.286,-0.0591,-0.21,,
CGTCAAAGTTCAAGGCAACGTAACAGAAAGCAGC,3.41,5.02,6.02,3.97,,-0.246,2.61,1.72,3.3
TCATATAGGTCAAAGGTGAAAGTCGGTGTGGTAA,4.1,7.06,5.46,2.48,,0.997,1.49,3.74,4.65
ACTAGGTGGTCAGCTGAGGTCACACACAATTCGG,4.47,4.04,4.46,0.949,4.06,5.08,2.8,,

Sequence,PBM binding z-score [1],PBM binding z-score [2],PBM binding z-score [3],PBM binding z-score [4],PBM binding z-score [5],PBM binding z-score [6],PBM binding z-score [7],PBM binding z-score [8],PBM binding z-score [9]
ATCGAACGGTCGACGAGGTGAGTATACACCGTTT,0.461,0.635,1.21,-0.546,,0.292,-0.356,1.26,
CAAACTAGGTCACCGGAAGGTCAAAGTTCGCATG,5.7,8.56,7.83,2.41,,3,4.52,4.59,6.38
GATAGTTGGTCAGTAAAAGGTCACACACCGGTCG,5.36,5.32,4.96,0.579,,1.91,2.12,3.59,
CGTCAAAGTTCAAGCTAACGTAACAGAAAGCAGC,3.86,5.65,6.4,4.63,,-0.403,3.69,1.86,
ATCGAAAGGTCGCAGGTGAGTATACCCACCCGAA,3.04,4.73,4.6,0.648,,0.171,0.597,2.57,
TCTAGTTGGTCATGGAGGTCACACACGACGGGTA,4.43,4.86,5.01,1.01,,2.8,3.38,3.61,
ATCGAAAAGTCGAAGGTGAGTATACCCACCCGAA,-0.251,0.436,0.586,-0.665,,-0.357,-0.0912,0.0744,
AGTCAAAGTTCATCTAGGTAACGAAAGATATGCT,3.88,5.82,6.19,4.79,,0.383,5.04,3.24,
CCTTACGGGTCACTCCATGTTATAGCATCGGAGT,2.87,4.1,3.99,1.59,,-0.286,1.46,2.84,
ATCTAAAGGTCGAAGGTGAGTATACCCACCCGAA,2.54,4.32,3.66,1.74,,0.159,0.755,2.21,
TATTGTAGATCAAAGGTTAAGAAAGCCGAAGCCT,1.38,2.06,1.28,-0.592,,-0.344,0.214,1.37,
CCAGACAGGTGAAAGGTCACTCAGTCTGGTACGC,4.99,6.66,5.89,1.18,,1.02,2.37,3.75,5.03
TAGCATAGGTCATGCGGGCCAGTATAGTGTCGGC,3.46,4.99,4.91,0.439,,-0.558,0.259,2.55,
CCTACGGGGCCAAAGGTCATTGATTCCAATGCTC,4.5,6.59,5.24,1.86,,0.564,2.99,3.78,5.3
CCGACTGGGGCAAAGGTCACCATACTCAGTACGA,4.81,7,6.32,0.548,,1.04,1.55,3.62,
ACTCGGAGGGCAAAGGTCAGAGCTACGCCAGTGA,4.39,7.23,5.86,1.7,,-0.408,1.05,3.36,
CCCACTGGGCCATTCAGAGGTCATTGATCATATG,4.3,4.48,3.31,0.382,,1.52,3.25,3.43,4.02
ACTAGTTGGTCAGCTGAGGTAACACACAATTCGG,1.07,0.611,0.949,0.36,,1.99,0.0871,3.97,
CCTAGTTGGTCAAGCTCACACACGCTATAGGTAC,0.906,0.632,1.12,0.623,,0.545,0.614,0.136,
CCTAGCAGGCGAGGGTCACTCAAGCATTTCGCTT,2.36,2.77,1.69,0.212,,-0.42,0.128,1.79,

Sequence,PBM binding z-score [1],PBM binding z-score [2],PBM binding z-score [3],PBM binding z-score [4],PBM binding z-score [5],PBM binding z-score [6],PBM binding z-score [7],PBM binding z-score [8],PBM binding z-score [9]
CAAAGTAGGTCAAGAGGTCAAAGTCCGCTTCCCG,5.78,8.31,7.92,2.89,,1.84,4.84,4.21,
TCATATAGGTAAAAGGTCAAAGTCGGTGTGGTAA,4.74,6.62,5.95,2.5,,1.47,3.09,3.85,
GCTAGTTTGTCAGTAAAAGGTCACACACCGGTCG,5.18,5.07,4.23,1.18,,1.61,2.4,3.6,
CCTTACGGGTCAAGGTTGTAGCACGGGTGGTACG,3.2,4.54,4.07,0.452,,0.122,1.18,2.38,
CGTCCAAGGTCAATGCTAGGCCAGTGAAAGCATT,3.99,6.23,6.11,3.55,,2.15,2.49,3.96,
TAGCCTAGGTCATAGGGCCAGTATAGTACGCATC,2.98,3.86,3.89,0.967,,0.823,0.453,2.75,
CATACAGGGACAGCTAGGCCAGAGTAGGGACGGC,0.286,0.368,0.718,-0.689,,0.148,-0.709,0.703,
CAAACTAGGTCACAGAGGTCAAAGTTCGTGCGTA,5.64,7.52,7.81,3.36,,3.18,7.28,4.93,
TAGCCTAGGTCATGCGGGCCAGTATAGTGTCGGC,2.89,3.98,4.4,0.813,,0.858,0.814,3.02,
TCTTGTAGGTCAAAGGTTAAGAAAGCCGAAGCCT,3.84,7.23,5.61,1.98,,0.452,0.881,3.76,
CAAACTAGGTCACGAAAGGGCAAAGTCGAATGAC,4.43,5.81,6.33,1.77,,1.42,1.35,4.54,5.28
ACTAGTTGGTCAGCTGAGGTCACACACAATTCGG,4.52,4.26,4.51,1.35,,4.99,3.54,5.14,
CGTCCAACGTCAGCAGGTCAGTGAAAGCGACGTG,1.92,0.905,1.54,-0.094,,-0.139,-0.585,0.784,
TCTCGGATGACACGAAAGGTCAGAGCTCGACATC,4.3,4.19,3.99,1.08,,0.526,0.594,2.79,
GATACAGGGTCAATGCCAGAGTACGCGTATTGAT,3.11,4.62,4.35,2.89,,0.742,2.31,2.87,
AGTCAAAATTCACTAGGTAACGTAAGATTCAGCT,0.0175,0.434,0.425,0.24,,0.608,0.272,0.806,
CAAACTAGGTCACAGAGGACAAAGTCCGTGCGTA,3.93,4.96,6.01,2.36,,1.94,3.57,3.89,
ACTAGTTGGTCACCTGAGGTCACACACAATTCGG,4.6,4.66,4.96,1.53,,5.66,5.13,5.34,
CTTAGTTGGTCAAGGTCACACACGCTATAGGTAC,4.53,4.9,5.2,2.05,,4.65,3.96,4.43,
